A selection: hits, their analogues and other compounds. The true share with any hit is near 17%.
TGFb SMAD3 inh: qHTS for Inhibitors of TGF-b; Potency, µM (titrated, usually from 46.1 µM), inactives show top-dose activity, negative = inhibition, hits mostly inhibitors; actives 1.2% (n = 410,000); HepG2 CAGA-GFP TGF-b/SMAD3 reporter, GFP fluorescence, 18 h; TGF-beta stimulated, 500 pg/mL final; AID 588855, 2011; note: % is set by controls: 0 for no effect and ±100 for the full control effect; nearly all actives have a fitted effect of over 65% in size
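Read-out: total well GFP (ex488/em500-530) summed from mean per-cell fluorescence. Cells: HEPG2 CAGA-GFP, 1% FBS DMEM, 18 h at 37 degrees C with 500 pg/mL final TGF-beta. Unstimulated wells served as the full-inhibition control; stimulated DMSO wells = 0%.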
DT40 TDP1 no CPT: qHTS for Inhibitors of human tyrosyl-DNA phosphodiesterase 1 (TDP1): qHTS in cells in absence of CPT. DT40 Tdp1-/- hTDP1 cells, no CPT, ATP luminescence, 48 h. Potency, µM (series often up to 46.2 µM), inactives show top-dose activity change, negative = growth inhibition, usual class: inhibitors. actives 15% (n = 420,000); note: % is set by controls: 0 for no effect and ±100 for the full control effect; nearly all actives have a fitted effect of over 55% in size
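Camptothecin absent (DMSO only). Human TDP1-complemented DT40 knockout cells, 400 cells/well, 37 °C for minimum 48 hr; ATP measured via CellTiter-Glo, 30 min dark incubation, luminescence.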
HT1080-NT tox: qHTS for induction of synthetic lethality in tumor cells producing 2HG: qHTS for the HT-1080-NT fibrosarcoma cell line. HT-1080-NT fibrosarcoma viability, CellTiter-Glo ATP luminescence, 48 h. Potency, µM (top dose mostly 46.1 µM), for inactives: at the highest dose activity, negative = less viability, most hits filed as cytotoxic. actives 1.6% (n = 360,000);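 note: NT is the 2HG producing partner of a matched IDH1 knockdown line; 0% = DMSO-treated cells and -100% = media-only wells without cells; nearly all actives have a fitted effect of over 55% in size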
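HT-1080-NT; 750 cells/well; 5% FBS RPMI; 48 h compound, 37 degrees C; CellTiter-Glo luminescence; curve fitting and curve-class assignment.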
HT1080 IDH1KD tx: qHTS for induction of synthetic lethality in tumor cells producing 2HG: qHTS for the HT-1080-IDH1KD cell line | Potency, µM (series often up to 46.1 µM), for inactives: at the top dose activity, negative = toxicity, most hits filed as cytotoxic | HT-1080 IDH1 knockdown viability, ATP luminescence, 48 h | AID 686971, 2013 | actives 2% (n = 360,000);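 note: 0% = DMSO wells and -100% = cell-free medium wells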
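% activity derives from luminescence (CellTiter-Glo), normalised to DMSO and no-cell wells. HT-1080-IDH1KD cells, 750/well, had 48 h compound exposure at 37 °C.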
DT40 TDP1 CPT: qHTS for Inhibitors of human tyrosyl-DNA phosphodiesterase 1 (TDP1): qHTS in cells in presence of CPT; chicken DT40 Tdp1-/-;hTDP1 cells + 20 nM CPT, ATP luminescence, 48 h; Potency, µM (top dose mostly 46.2 µM), inactives show at the top dose activity change, negative = growth inhibition, hits mostly inhibitors; actives 12% (n = 420,000); note: % is set by controls: 0 for no effect and ±100 for the full control effect; nearly all actives have a fitted effect of over 55% in size
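Cell growth measured by CellTiter-Glo luminescence after a minimum 48 h, 37 C compound exposure with 20 nM CPT in Tdp1-knockout DT40 cells stably expressing hTDP1, seeded 400/well; qHTS titration format.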
HepG2 viability: qHTS for Inhibitors of TGF-b: Cytotox Counterscreen; HepG2 CAGA-GFP viability, ATP luminescence, 18 h; Potency, µM (series often up to 46.1 µM), inactives show top-dose activity change, negative = cytotoxicity, usual class: cytotoxic; actives 0.76% (n = 410,000)
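CellTiter-Glo luminescence gave cytotoxicity after 18 hours at 37 degrees C. The cells were HepG2 CAGA-GFP in 1% FBS DMEM, stimulated with 500 pg/mL TGF-beta after compound addition. %Activity was normalised to no-cell wells (complete cell-killing) and DMSO (no toxicity), and curves were fitted and classified.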
Starred values were filed as active, the others as inactive; ? = inconclusive; . = not tested or not shown; [ ] = dose if it differs, or a comment. Calls come from the whole dose curve; as a rule, active = well fitted curve in the direction sought with a large enough effect; inconclusive = small, poorly fitted or top-dose-only effect, or another doubt; inactive = no such curve, though single readings can be large; an effect the other way counts as inactive or inconclusive. Potency is the fitted concentration of half-maximal effect.

SMILES | TGFb SMAD3 inh | DT40 TDP1 no CPT | HT1080-NT tox | HT1080 IDH1KD tx | DT40 TDP1 CPT | HepG2 viability
Cc1oc2c(C)c3oc(=O)c(CCC(=O)N4CCCCC4)c(C)c3cc2c1C | -7% | 10µM* | . | . | 15µM* | -17%
COc1ccccc1CNC(=O)C1CCCN(c2nnc(C)c3c(C)n(-c4ccccc4)nc23)C1 (configuration not stated) | ? | 21µM* | . | . | 21µM* | -53%
CC1(Cc2ccccc2Cl)C(=O)Nc2cc(-c3ccccc3Cl)ccc21 (configuration not stated) | ? | ? | ? | ? | ? | 18µM*
Cc1ccccc1S(=O)(=O)NNC(=O)C(=O)NNc1ccccn1 | 3% | 23µM* | -22% | ? | ? | 16%
COc1ccc(OC)c(NC(=O)CSc2nc3ccccc3c(=O)n2CC2CCCO2)c1 (configuration not stated) | 5% | -6% | 0% | -15% | -19% | -24%
CC(C)=CCC[C@H](C)CC1Cc2[nH]c(=S)[nH]c(=O)c2C(c2ccc(F)cc2)O1 (some centres not stated) | 13µM* | ? | 1% | 0% | -4% | 14µM*
CCO[C@H]1OC(C(=O)NCc2nc3ccccc3[nH]2)=C[C@@H](c2csc3ccccc23)[C@@H]1CCCO | -11% | 16µM* | ? | ? | ? | 2%
Cc1ccc(NC(=O)c2oc3ccc(S(=O)(=O)N4CCCCC4)cc3c2C)cc1C | -7% | -24% | . | . | ? | -21%
Cc1nc2ccccc2n1CCCOc1ccccc1 | -8% | 23µM* | -11% | ? | ? | -15%
COc1cc2c(cc1OC)CN(c1ccc(C(F)(F)F)cn1)CC2 | -3% | 16µM* | ? | ? | ? | -13%
COC(=O)c1ccc(/C=N/Nc2nc3ccccc3[nH]2)cc1 | -5% | ? | ? | ? | ? | -5%
CCOC(=O)c1cc(CC)sc1NC(=O)C1CC(=O)NN1Cc1ccccc1 (configuration not stated) | ? | 16µM* | ? | 21µM* | ? | -63%
COc1ccc(S(=O)(=O)N(CCCN2CCOCC2)Cc2cccc(OC)c2OC)cc1 | -2% | -19% | 11% | 1% | -24% | -10%
O=C1C=C(c2ccc(CO)cc2)C[C@@H](c2ccc(F)cc2)C1 | ? | 23µM* | -14% | -13% | -29% | -25%
Cc1ccc([N+](=O)[O-])cc1N=Nc1c(C)[nH]n(C(N)=S)c1=O | ? | -1% | -4% | 9% | -8% | -15%
Cc1cc(N)n2ncc(-c3cccc(Br)c3)c2n1 | ? | -20% | ? | ? | -7% | -51%
CCc1cccc2c(C(O)(c3c[nH]c4c(CC)cccc34)c3c[nH]c4c(CC)cccc34)c[nH]c12 | ? | ? | . | . | ? | -14%
CC(=O)Nc1ccc(-c2ccnc3c2CC(C(=O)Nc2cccc(C(C)=O)c2)O3)cc1 (configuration not stated) | 7% | 15µM* | -11% | 0% | ? | -4%
Cc1onc(-c2ccccc2)c1C(=O)NCCCc1ccccc1 | -1% | ? | -7% | 7% | -19% | -2%
COc1ccc(NC(=O)CN2C(=O)C(c3ccccc3)=NC23CCC(C)CC3)cc1Cl (configuration not stated) | . | ? | . | . | ? | -36%
OC(c1ccc2c(c1)CN(Cc1cccn1-c1ncccn1)CCO2)C1CCCCC1 (configuration not stated) | . | -23% | . | . | 7% | .
Cc1ccc(CCNC(=O)C23CN(Cc4ccccc4)CC2C(c2ccc([N+](=O)[O-])cc2)=NO3)cc1 (configuration not stated) | -7% | ? | 16% | -4% | 21µM* | 1%
CC(C)(C)Nc1c2ccccc2nc2ccccc12 | ? | 18µM* | -10% | -11% | 21µM* | -15%
CC1=C(C(=O)Nc2nc3ccccc3s2)C(c2ccco2)C(C#N)=C(SCC(=O)NC2CCCCC2)N1 (configuration not stated) | -6% | 21µM* | -19% | -20% | 13µM* | -1%
CCCc1nc2ccccc2c(C(=O)OCC(=O)Nc2c(C)n(C)n(-c3ccccc3)c2=O)c1CC | 0% | 16µM* | -8% | -8% | ? | -27%
SMILES | TGFb SMAD3 inh | DT40 TDP1 no CPT | HT1080-NT tox | HT1080 IDH1KD tx | DT40 TDP1 CPT | HepG2 viability
Cc1cc(C)cc(OCC(=O)N(Cc2ccco2)c2c(N)n(Cc3ccccc3)c(=O)[nH]c2=O)c1 | 5% | 3% | 2% | 9% | -2% | 0%
CC(=O)Nc1cccc(-c2csc(C(C)(NC(C)=O)c3ccccc3)n2)c1 (configuration not stated) | 4% | ? | 5% | 0% | 26µM* | -14%
O=[N+]([O-])c1ccc(N2CCC(O)CC2)nc1 | -1% | -8% | 12% | 18% | ? | -4%
CCn1c(=O)cc(SCC(=O)NCCc2ccc(OC)cc2OC)c2ccccc21 | 0% | 23µM* | . | . | ? | -10%
CC(O)/C=C/c1ccc2ccccc2n1 (configuration not stated) | 2% | ? | ? | 11µM* | 13µM* | -45%
COCC(C)n1c(C)cc(C(=O)COC(=O)c2cc(=O)[nH]c3ccccc23)c1C (configuration not stated) | -3% | ? | 1% | -5% | ? | -23%
CCCCOCCCNC(=O)C[C@@H]1C[C@@]2(C(=O)OC)CC(C)(C)CC=C2N(Cc2cccc3ccccc23)C1=O | . | ? | ? | 21µM* | ? | .
O=C(Oc1ccc(/C=N/NC(=O)c2ccccc2F)cc1)c1ccccc1 | 4% | 12µM* | 6% | 6% | 9.2µM* | -8%
CSc1sc(C(=O)NN)c2c1C1(CCC2)SCCS1 | -2% | -18% | -1% | -9% | -11% | -15%
COc1c(Br)cc(Br)cc1/C=N/NC(=O)c1ccncc1 | 6% | ? | 1% | 1% | ? | 0%
CC(C)(C)NCc1cc(Cl)ccc1OCc1cccs1 | 5% | ? | -13% | -16% | 15µM* | -30%
C=CCNC(=O)/C(C#N)=C/c1cc(Br)ccc1OC | -25% | ? | 21µM* | ? | ? | -37%
CC1=C(C(=O)N(C(C)C)C(C)C)CC(CC(=O)NCCN2CCOCC2)C(=O)N1CCCN1CCCC1=O (configuration not stated) | 1% | 6% | 16% | 12% | 12% | -16%
Cc1cccc(C(=O)NNc2ncnc3c2cnn3-c2ccc(C)c(Cl)c2)c1 | 29% | 0% | . | . | -21% | 9%
COC(=O)C1=C(C)N(c2ccc(S(N)(=O)=O)cc2)C(=O)C1 | 4% | -2% | 12% | 9% | 1% | 2%
CC(C)NC(=O)Cn1c(=O)nc(-c2ccccc2F)c2cc(Cl)ccc21 | 3% | 7.3µM* | . | . | -65% | 3%

Screening data deposited in PubChem by National Center for Advancing Translational Sciences (NCATS).
